In PubChem BioAssay:
Several values for one entry are separate records, joined by “and”; a condition that tells them apart may be missing. Identical values can stand only once. For some of these results: Entries with a potency or affinity are not part of this list. Activity calls are given as the source filed them. Rule as the data show it, unless noted: active = parasite load remaining mostly below about 12% (no sharp cut-off); inactive = mostly above about 10%. Numbered stars: 1 amine (or outer) side, 2 acyl side, 3 side chain; on linkers, the order of the positions; unused ones are H or OH. Bridge positions count the residues as written; N and C are the ends. Square brackets hold non-standard residues; d marks the D form. Side chains are listed from the residue outwards. Peptide text beside a SMILES is read from it. I, II: the chains in the order shown. * marks the point of attachment. Actinocin(9to1) = Cc1c2oc3c(C)ccc(C(=O)[*:1])c3nc-2c(C(=O)[*:2])c(N)c1=O; X2 = CCC(C)C(N)C1=NC(C(=O)*)CS1; NMeV = CN[CH](C(=O)O)C(C)C; Orn = NCCC[CH](N)C(=O)O; Sar = CNCC(=O)O

Legend:
[1] = polyglutamine-triggered caspase-3 activation inhibitors, cell-based (AID 1583); settings: polyglutamine-induced caspase-3 activation, cell assay; stronger effect = higher value;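 tested at 10 µM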
[2] = suppressors of polyQ aggregation in yeast, 75Q-TubU reporter (AID 1593); settings: Yeast 75Q polyglutamine aggregation reporter
[3] = rescue of polyQ-huntingtin neuronal dysfunction in worms, whole organism, C. elegans mechanosensory neurons, N-terminal huntingtin (AID 1599); settings: touch response, stronger effect = higher value
[4] = inhibitors of mitochondrial cytochrome c release, biochemical, purified mitochondria (AID 1603); settings: stronger effect = lower value;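 also: mouse liver mitochondria challenged with calcium chloride; signal normalized to the plate average as 100%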
[5] = inhibitors of polyQ protein aggregation (AID 1604); settings: polyglutamine-induced protein aggregation inhibition assay; stronger effect = higher value; tested at 2.5 µM
[6] = enhancers of glutamate uptake in motor neurons, MN-1 cell line (AID 1612); settings: MN-1 motor neuron cells, stronger effect = higher value;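 also: tested at 1 µM final; 0% = mean of DMSO vehicle wells on each plate; positive means more glutamate uptake than control and negative means less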
[7] = reducers of polyQ inclusions in PC12 cells, cell-based, NGF-treated PC12, GFPQ80 (AID 1614); settings: PC12 NGF-treated GFP-polyQ80 inclusion reduction;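 also: lower means fewer inclusions and 0 means no inclusions at all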
[8] = suppressors of polyglutamine aggregation in yeast, 75Q-TubH (AID 1616); settings: S. cerevisiae 75Q-TubH polyglutamine aggregation suppression; stronger effect = higher value
[9] = liver-stage malaria parasite growth inhibition, primary screen, cell-based, HepG2, luciferase luminescence, HepG2 viability (AID 624349);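 also: 100% = mean of DMSO negative control wells on the same plate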; settings: P. berghei liver stage in HepG2, luciferase luminescence, concentration not given here; parasite load remaining: stronger effect = lower value; viability: measured here: HepG2 viability without parasites
[10] = differential killing of epithelial or mesenchymal cells, primary screen, imaging, PC-3E GFP, TEM4-18 mCherry, co-culture (AID 1345086;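 active = compounds killing one labelled cell type while sparing the other, by normalised counts and ratio limits, not self-fluorescent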;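 as to all read-outs here: cells exposed to compound for 72 h before imaging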;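 as to red/green cell ratio (normalised): normalised mesenchymal count divided by normalised epithelial count so high means epithelial killing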); settings: imaging cell counts, at 1 µM; for red/green cell ratio (normalised): actives lie on both sides, counts scaled to control wells, 1 = unselective
[11] = sensitizers of A549 cells to miR-34 induction, primary screen, imaging, A549 dox-inducible miR-34, nuclei and caspase counts (AID 1347080;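 active = compounds whose cell count with miR-34 switched on is under 0.7 times the count with it off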); settings: A549 miR-34 inducible, Hoechst nuclei count, 48 h
[12] = hESC survival regulators, cell-based (AID 493140; call rule not given here;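 also: cells exposed to compounds for four days before counting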); settings: human embryonic stem cell survival screen; stronger effect = higher value
[13] = measured here: epithelial PC-3E GFP cell survival
[14] = measured here: mesenchymal TEM4-18 mCherry cell survival
[15] = stronger effect = lower value, cell number ratio, induced over uninduced
[16] = measured here: relative caspase fold change +Dox/-Dox
[17] = measured here: total cells with miR-34 induction, stronger effect = lower value
[18] = measured here: total cells without miR-34 induction

Structure (SMILES)	inhibition [1] [%]	score [2]	rescue above control [3]	cytochrome c release ratio [4]	inhibition of aggregation [5] [%]	glutamate uptake change [6] [%]	inclusion score [7]	aggregation suppression score [8]	parasite load remaining [9]	viability [9]	red/green cell ratio (normalised) [10]	normalised cell number [10, 13]	normalised cell number [10, 14]	fold change [11, 15]	fold change [11, 16]	cell count [11, 17]	cell count [11, 18]	survival [12]
C[C@]12CCC3c4ccc(O)cc4CCC3C1C[C@@H](O)[C@@H]2O (stereo not given in full)	-10.9	0.64	0.35	0.85	84.5	-5.15	2	0.718	84.5% (inactive) and 67.1% (inactive)	72.3% and 96.2%	0.95 (inactive)	1	0.95	0.868 (inactive)	1.18	11100	12800	
C#C[C@]1(O)CCC2C3CCC4=Cc5oncc5C[C@]4(C)C3CC[C@@]21C (stereo not given in full)	10.9	1.04	5.61	1.19	69.1	-6.15		0.874	83.8% (inactive) and 19.9% (inactive)	69% and 89.7%	1.05 (inactive)	1.19	1.26	0.952 (inactive)	2.2	9590	10100	
CCCCCCCCCCCCC[N+](C)(C)Cc1ccccc1	73.1	-0.05	0	5.81	25	18.1		-0.017	85.2% (inactive) and -0.62% (inactive)	75.6% and 58.8%	0.62 (inactive)	0.83	0.51	0.898 (inactive)	1.61	74.5	83	
CC12CCC3C(=CCc4cc(O)ccc43)C1CCC2=O (stereo not given)	-18.1	0.86	0.8	0.66	84.7	1.39		0.518	112% (inactive) and 14% (inactive)	72.6% and 110%	1.28 (inactive)	1.14	1.45	0.897 (inactive)	0.851	11100	12400	
CN1CCN(CCC=C2c3ccccc3Sc3ccc(S(=O)(=O)N(C)C)cc32)CC1	35.1	0.75	18.8	2.01	76	-21.1		0.481	192% (inactive) and 47.1% (inactive)	71.3% and 85.4%	1.07 (inactive)	0.83	0.89	0.878 (inactive)	3.25	9700	11100	
C[C@]12CCC3c4ccc(O)cc4CCC3C1CC[C@@H]2OC(=O)CCC1CCCC1 (stereo not given in full)	30.9	-0.35	-0.57	0.97	94.4	-6.63		0.396	77.3% (inactive) and 37.9% (inactive)	74.2% and 90.6%	1.54 (inactive)	0.83	1.27	1 (inactive)	1.31	11300	11300	
O=C(O)CCCCC1SCC2NC(=O)NC21 (stereo not given)	27.9	1.08	4.79	0.89	0	-4.28	2	1.3	40.6% (inactive) and 36.1% (inactive)	78% and 88.2%	1.21 (inactive)	1.02	1.23	0.892 (inactive)	3.76	12200	13700	
CC(=O)[C@H]1CCC2C3CCC4=CC(=O)CC[C@]4(C)C3CC[C@@]21C (stereo not given in full)	41.6	0.59	3.59	1.24	84.5	-1.48		0.333	49.3% (inactive) and 27.2% (inactive)	66.1% and 99.4%	0.96 (inactive)	1.15	1.11	0.856 (inactive)	1.4	9840	11500	
CC(=O)[C@H]1CCC2C3C[C@H](C)C4=CC(=O)CC[C@]4(C)C3[C@@H](O)C[C@@]21C (stereo not given in full)	-9.54	0.84	5.72	0.58	53.9	24.3		0.683	75.8% (inactive) and 64.6% (inactive)	70.5% and 91.2%	1.01 (inactive)	1.12	1.13	0.946 (inactive)	2.37	8730	9220	
COc1cc([C@@H]2c3cc4c(cc3C(O[C@@H]3O[C@@H]5CO[C@@H](c6cccs6)OC5[C@H](O)[C@H]3O)C3COC(=O)[C@@H]32)OCO4)cc(OC)c1O (stereo not given in full)									111% (inactive) and 83.3% (inactive)	75.6% and 112%	1.33 (inactive)	0.27	0.36	0.795 (inactive)	3.39	3270	4110	
CCc1cc(Cl)c(OC)c(C(=O)NCC2CCCN2CC)c1O (stereo not given)											0.67 (inactive)	1.29	0.86	0.847 (inactive)	0.822	7250	8550	1.5 (inactive)
CCN[C@@H]1C[C@H](N)[C@@H](O[C@H]2OC(CN)=CC[C@H]2N)[C@H](O)[C@H]1OC1OC[C@](C)(O)[C@H](NC)[C@H]1O (stereo not given in full)									81% (inactive)	99.2%	0.96 (inactive)	1.05	1	0.763 (inactive)	6.26	8580	11200	
CCC(=O)OCC(=O)[C@@]1(OC(=O)CC)[C@@H](C)CC2C3CCC4=CC(=O)C=C[C@]4(C)C3(F)[C@@H](O)C[C@@]21C (stereo not given in full)									25.9% (inactive)	83.8%	1.32 (inactive)	1.03	1.37	0.918 (inactive)	2.62	7780	8480	
NC(Cc1c[nH]c2ccccc12)C(=O)O (stereo not given)									149% (inactive) and 37.9% (inactive)	72.8% and 89.5%	1.24 (inactive)	0.98	1.22	0.933 (inactive)	2.24	11800	12700	
CCCCC/C=C/CCC(=O)N[C@H]1[C@H](Oc2c3cc4cc2Oc2ccc(cc2Cl)[C@@H](O[C@@H]2O[C@H](CO)[C@@H](O)[C@H](O)[C@H]2NC(C)=O)[C@@H]2NC(=O)[C@H](NC(=O)[C@@H]4NC(=O)[C@H]4NC(=O)C(Cc5ccc(c(Cl)c5)O3)NC(=O)[C@H](N)c3ccc(O)c(c3)Oc3cc(O)cc4c3)c3ccc(O)c(c3)-c3c(OC4O[C@H](CO)[C@@H](O)[C@H](O)[C@@H]4O)cc(O)cc3[C@@H](C(=O)O)NC2=O)O[C@H](CO)[C@@H](O)[C@@H]1O (stereo not given in full)									146% (inactive)	99.2%	1.02 (inactive)	0.94	0.96	0.918 (inactive)	5.67	12100	13200	
N[C@H](Cc1cc(I)c(Oc2ccc(O)c(I)c2)c(I)c1)C(=O)O									45.9% (inactive)	99.9%	0.97 (inactive)	1.02	0.99	0.92 (inactive)	1.64	11400	12400	
C=C1CC[C@H](O)C/C1=C/C=C1\CCCC2(C)C1CCC2C(C)CCCC(C)C (stereo not given in full)									36.2% (inactive)	104%	1.03 (inactive)	1.11	1.14	0.909 (inactive)	2.89	11700	12900	
C[C@]12C=CC(=O)C=C1CCC1C2[C@@H](O)C[C@@]2(C)C1CC[C@]2(O)C(=O)COC(=O)CCC(=O)O (stereo not given in full)									61.5% (inactive)	98%	0.99 (inactive)	1.15	1.14	0.822 (inactive)	2.28	7880	9580	
CS(=O)(=O)c1ccc(C(O)[C@H](CF)NC(=O)C(Cl)Cl)cc1 (stereo not given in full)									50.1% (inactive)	102%	0.78 (inactive)	0.91	0.71	0.945 (inactive)	2.12	10700	11400	
Cc1c2oc3c(C)ccc(C(=O)OC(C)C4NC(=O)C(C(C)C)N(C)C(=O)CN(C)C(=O)C5CCCN5C(=O)C(C(C)C)NC4=O)c3nc-2c(C(=O)OC(C)C2NC(=O)C(C(C)C)N(C)C(=O)CN(C)C(=O)C3CCCN3C(=O)C(C(C)C)NC2=O)c(N)c1=O (stereo not given) (I: cyclo([Sar][NMeV]TVP) / II: cyclo([Sar][NMeV]TVP); linker I:3-II:3 via Actinocin(9to1); configuration not given here)									-0.105% (inactive)	76.4%	1.97 (active)	0.25	0.49	0.996 (inactive)	1.67	2910	2920	
CC1C/C=C/C=C/C=C/C=C/C(O[C@@H]2O[C@H](C)[C@@H](O)[C@H](N)[C@@H]2O)CC2OC(O)(CC(O)CC3OC3/C=C/C(=O)O1)CC(O)C2C(=O)O (stereo not given in full)									78.2% (inactive)	102%	1.02 (inactive)	1.04	1.06	0.858 (inactive)	2.95	11800	13800	
CC(=O)OCC(=O)[C@@]12OC(C)(C)O[C@@H]1CC1C3C[C@H](F)C4=CC(=O)C=C[C@]4(C)[C@@]3(F)[C@@H](O)C[C@@]12C (stereo not given in full)									117% (inactive) and 83.7% (inactive)	77.1% and 96.2%	1.1 (inactive)	1.15	1.26	0.893 (inactive)	0.979	6960	7790	
O=C(O)c1cc(O)c2c(c1)[C@@H]([C@H]1c3cc(C(=O)O)cc(O)c3C(=O)c3c(O[C@H]4O[C@H](CO)[C@@H](O)[C@H](O)[C@H]4O)cccc31)c1cccc(O[C@H]3O[C@H](CO)[C@@H](O)[C@H](O)[C@H]3O)c1C2=O									132% (inactive) and 77.3% (inactive)	80.8% and 104%	0.69 (inactive)	1.22	0.84	0.789 (inactive)	9.83	10200	12900	
CCC(C)C(N)C1=NC(C(=O)NC(CC(C)C)C(=O)NC(CCC(=O)O)C(=O)NC(C(=O)NCCCCC2NC(=O)C(CC(N)=O)NC(=O)C(CC(=O)O)NC(=O)C(Cc3cnc[nH]3)NC(=O)C(Cc3ccccc3)NC(=O)C(C(C)CC)NC(=O)C(CCCN)NC2=O)C(C)CC)CS1 (stereo not drawn) (cyclo(DNK([Ile-Glu-Leu-X2])[Orn]IFH); configuration not given here)									93.7% (inactive) and 69.5% (inactive)	71.2% and 97.2%	0.87 (inactive)	1.23	1.06	0.838 (inactive)	0.994	10300	12300	
